# Reference: PubChem BioAssay (NCATS)
# Records with an inconclusive call do not appear. Unmarked numbers belong to inactive results. Active and inactive are the calls of the source. Calls follow the shape of the dose curve; as a rule, active = well fitted curve in the direction sought with a large enough effect; inconclusive = small, poorly fitted or top-dose-only effect, or another doubt; inactive = no such curve, though single readings can be large; an effect the other way counts as inactive or inconclusive.
# Legend:
# HaCat = experiment: Cytotoxic Profiling of Annotated Libraries Using Quantitative High-Throughput Screening (AID 1296008); conditions: Five cell lines viability, CellTiter-Glo ATP luminescence, 48-72 h; max response: active compounds read low; also: nearly all actives have a fitted effect of over 60% in size
# Summary of the method: (§1)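 Cells exposed to compounds for 48 or 72 hr at 37 degrees Celsius. Viability read as ATP-coupled luminescence with CellTiter-Glo after 10 min at room temperature.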
# KB-3-1 = experiment: as above; conditions: Five cell lines viability, CellTiter-Glo ATP luminescence, 48-72 h; max response: active compounds read low
# Summary of the method: as §1
# NIH3T3 = experiment: as above; conditions: Five cell lines viability, CellTiter-Glo ATP luminescence, 48-72 h; max response: active compounds read low
# Summary of the method: as §1
# C33A = experiment: Primary qHTS to identify gynecologic anti-cancer compounds using libraries of approved drugs and bioactive compounds (AID 1345084); conditions: Gynecologic cancer cell panel viability, ATPlite luminescence, 48 h; series mostly up to 57.5 µM; also: nearly all actives have a fitted effect of over 55% in size
# Summary of the method: (§2)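 48 h compound exposure at 37 C, 5% CO2; five-point qHTS. ATPlite luminescence readout of cell ATP.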
# CASKI = experiment: as above; conditions: Gynecologic cancer cell panel viability, ATPlite luminescence, 48 h; series mostly up to 57.5 µM
# Summary of the method: as §2
# Es-2 = experiment: as above; conditions: Gynecologic cancer cell panel viability, ATPlite luminescence, 48 h; series mostly up to 57.5 µM
# Summary of the method: as §2
# HeLa = experiment: as above; conditions: Gynecologic cancer cell panel viability, ATPlite luminescence, 48 h; series mostly up to 57.5 µM
# Summary of the method: as §2
# Hek293T = experiment: as above; conditions: Gynecologic cancer cell panel viability, ATPlite luminescence, 48 h, control line for the selectivity index; series mostly up to 57.5 µM
# Summary of the method: as §2
# JEG-3 = experiment: as above; conditions: Gynecologic cancer cell panel viability, ATPlite luminescence, 48 h; series mostly up to 57.5 µM
# Summary of the method: as §2
# OV90 = experiment: as above; conditions: Gynecologic cancer cell panel viability, ATPlite luminescence, 48 h; series mostly up to 57.5 µM
# Summary of the method: as §2
# CAOV3 = experiment: as above; conditions: Gynecologic cancer cell panel viability, ATPlite luminescence, 48 h; series mostly up to 57.5 µM
# Summary of the method: as §2
# % is scaled to controls: 0 for no effect and ±100 for the full control effect; potency is read from the fitted curve at half-maximal effect.
smiles,measurement,setting,value
COC1CC(O[C@H]2CC[C@@]3(C)C(CCC4C3[C@H](OC(C)=O)[C@@H](OC(=O)/C=C/c3ccccc3)[C@]3(C)C(C(C)=O)CC[C@]43O)C2)OC(C)C1OC1CC(OC)C(OC2CC(OC)C(OC3OC(C)C(OC4OC(CO)C(O)C(O)C4O)C(OC)C3O)C(C)O2)C(C)O1 (some centres undefined),max response,HaCat,-18.9%
same,max response,KB-3-1,-0.895%
same,max response,NIH3T3,-9.54%
same,"activity change, negative = cytotoxicity",C33A,-1.17% [at 6.55 µM]
same,"activity change, negative = cytotoxicity",CASKI,1.19% [at 6.55 µM]
same,"activity change, negative = cytotoxicity",Es-2,0.971% [at 6.55 µM]
same,"activity change, negative = cytotoxicity",HeLa,-3.04% [at 6.55 µM]
same,"activity change, negative = cytotoxicity",Hek293T,-2.25% [at 6.55 µM]
same,"activity change, negative = cytotoxicity",JEG-3,-2.34% [at 6.55 µM]
same,"activity change, negative = cytotoxicity",OV90,-0.788% [at 6.55 µM]
C/C=C(\C)C(=O)O[C@@H]1CC2[C@@H](CC=C3C[C@@H](O[C@H]4C[C@H](OC)[C@H](O[C@H]5C[C@H](OC)[C@H](O[C@@H]6O[C@H](C)[C@@H](O[C@H]7C[C@H](OC)[C@H](O[C@@H]8O[C@H](CO)[C@@H](O)[C@H](O)[C@H]8O)[C@@H](C)O7)[C@H](OC)[C@H]6O)[C@@H](C)O5)[C@@H](C)O4)CC[C@@]32C)[C@@]2(O)CC[C@H](C(C)=O)[C@@]12C (some centres undefined),max response,HaCat,-4.54%
same,max response,KB-3-1,8.46%
same,max response,NIH3T3,-3.87%
same,"activity change, negative = cytotoxicity",C33A,1.36% [at 6.55 µM]
same,"activity change, negative = cytotoxicity",CASKI,2.06% [at 6.55 µM]
same,"activity change, negative = cytotoxicity",Es-2,-1.14% [at 6.55 µM]
same,"activity change, negative = cytotoxicity",HeLa,-0.318% [at 6.55 µM]
same,"activity change, negative = cytotoxicity",Hek293T,-2.04% [at 6.55 µM]
same,"activity change, negative = cytotoxicity",JEG-3,-4.6% [at 6.55 µM]
same,"activity change, negative = cytotoxicity",OV90,-1.27% [at 6.55 µM]
CC1=CC(=O)C2(OC3OC(C)C(O)C(OC(=O)/C=C/c4ccccc4)C3O)C=COC(OC3OC(CO)C(O)C(O)C3O)C12 (centres undefined),max response,HaCat,2.65%
same,max response,KB-3-1,7.12%
same,max response,NIH3T3,3.5%
same,Potency,C33A,inactive
same,Potency,CASKI,inactive
same,Potency,Es-2,inactive
same,Potency,HeLa,inactive
same,Potency,Hek293T,inactive
same,Potency,JEG-3,inactive
same,Potency,OV90,inactive
C=C1C(=O)O[C@@H]2/C=C(\C)C(=O)/C=C/[C@](C)(O)C[C@@H](OC(=O)C(C)C)[C@@H]12,Potency,HaCat,2.02 µM (active)
same,Potency,KB-3-1,7.18 µM (active)
same,Potency,NIH3T3,2.55 µM (active)
same,Potency,C33A,8.91 µM (active)
same,Potency,CAOV3,2.82 µM (active)
same,Potency,Es-2,3.16 µM (active)
same,Potency,Hek293T,4.47 µM (active)
Cc1ccc(S(=O)(=O)c2ccc([N+](=O)[O-])o2)cc1,Potency,HaCat,6.51 µM (active)
same,Potency,KB-3-1,23.1 µM (active)
same,Potency,NIH3T3,5.17 µM (active)
same,Potency,C33A,11.2 µM (active)
same,Potency,CAOV3,11.2 µM (active)
same,Potency,Es-2,8.91 µM (active)
same,Potency,Hek293T,8.91 µM (active)
COC(=O)c1c(C)cc(OC(=O)c2c(C)cc(OC)cc2OC)cc1O[C@@H]1O[C@H](CO)[C@@H](O)[C@H](O)[C@H]1O,max response,HaCat,-0.836%
same,max response,KB-3-1,-1.14%
same,max response,NIH3T3,-1.71%
same,Potency,C33A,inactive
same,Potency,CASKI,inactive
same,Potency,Es-2,inactive
same,Potency,HeLa,inactive
same,Potency,Hek293T,inactive
same,Potency,JEG-3,inactive
same,Potency,OV90,inactive
COC(=O)C[C@H]1[C@]2(C)C3=C(C)[C@H](c4ccoc4)C[C@H]3O[C@@H]2[C@H](OC(C)=O)C2[C@](C)(C(=O)OC)C=CC(=O)[C@@]21C (some centres undefined),max response,HaCat,-0.0032%
same,max response,KB-3-1,1.1%
same,max response,NIH3T3,4.56%
same,Potency,C33A,inactive
same,Potency,CASKI,inactive
same,Potency,Es-2,inactive
same,Potency,HeLa,inactive
same,Potency,Hek293T,inactive
same,Potency,JEG-3,inactive
same,Potency,OV90,inactive
COC(C(=O)N1Cc2[nH]nc(NC(=O)c3ccc(N4CCN(C)CC4)cc3)c2C1)c1ccccc1 (centres undefined),Potency,HaCat,5.8 µM (active)
same,Potency,KB-3-1,8.2 µM (active)
same,Potency,NIH3T3,4.11 µM (active)
same,Potency,C33A,inactive
same,Potency,CAOV3,1.41 µM (active)
same,Potency,Es-2,inactive
same,Potency,JEG-3,inactive
CC1=CCC2C(C)(C)CCC[C@]2(C)[C@@]12CC[C@](C)(CC(=O)O)O2 (some centres undefined),max response,HaCat,-3.64%
same,max response,KB-3-1,-6.84%
same,max response,NIH3T3,-1.28%
same,Potency,C33A,inactive
same,Potency,CASKI,inactive
same,Potency,Es-2,inactive
same,Potency,HeLa,inactive
same,Potency,Hek293T,inactive
same,Potency,JEG-3,inactive
same,Potency,OV90,inactive
COc1cc(NC(=O)Nc2cccc(CNC(=O)O[C@H]3CCOC3)c2)ccc1-c1cnco1,max response,HaCat,-5.46%
same,Potency,KB-3-1,4.11 µM (active)
same,Potency,NIH3T3,3.66 µM (active)
same,Potency,C33A,inactive
same,Potency,CAOV3,inactive
same,Potency,JEG-3,inactive
CC12CCC(=O)C=C1C(O)CC1C2C(O)CC2(C)C1CC[C@]2(O)C(=O)CO (some centres undefined),max response,HaCat,0.87%
same,outcome,KB-3-1,inactive
same,max response,NIH3T3,0.282%
same,"activity change, negative = cytotoxicity",C33A,4.59% [at 11.6 µM]
same,"activity change, negative = cytotoxicity",CASKI,-0.604% [at 11.6 µM]
same,"activity change, negative = cytotoxicity",Es-2,1.39% [at 11.6 µM]
same,"activity change, negative = cytotoxicity",HeLa,6.62% [at 11.6 µM]
same,"activity change, negative = cytotoxicity",Hek293T,5.48% [at 11.6 µM]
same,"activity change, negative = cytotoxicity",JEG-3,6.5% [at 11.6 µM]
same,"activity change, negative = cytotoxicity",OV90,9.39% [at 11.6 µM]
O=C(Nc1ccc(S(=O)(=O)Nc2ccccc2Cl)c(Cl)c1)c1ccccn1,max response,HaCat,-15.8%
same,max response,KB-3-1,-5.44%
same,max response,NIH3T3,-3.89%
same,Potency,C33A,inactive
same,Potency,CASKI,inactive
same,Potency,Es-2,inactive
same,Potency,HeLa,inactive
same,Potency,Hek293T,inactive
same,Potency,JEG-3,inactive
same,Potency,OV90,inactive
CC1(C)CC2C(O)c3cocc3CC(C)(O)C2C1 (centres undefined),max response,HaCat,-7.3%
same,max response,KB-3-1,5.78%
same,max response,NIH3T3,2.81%
same,Potency,C33A,inactive
same,Potency,CASKI,inactive
same,Potency,Es-2,inactive
same,Potency,HeLa,inactive
same,Potency,Hek293T,inactive
same,Potency,JEG-3,inactive
same,Potency,OV90,inactive
CC1=C(CO)C(=O)O[C@@H]([C@@H](C)[C@H]2CC[C@H]3[C@@H]4C[C@H]5O[C@]56[C@@H](O)C=CC(=O)[C@]6(C)[C@H]4CC[C@]23C)C1,Potency,HaCat,3.17 µM (active)
same,Potency,KB-3-1,2.82 µM (active)
same,Potency,NIH3T3,5.63 µM (active)
same,Potency,C33A,4.47 µM (active)
same,Potency,CAOV3,8.91 µM (active)
same,Potency,Es-2,11.2 µM (active)
same,Potency,Hek293T,11.2 µM (active)
